Screening results as filed in PubChem BioAssay.
Compounds with a hit are over-represented: about 4.6% of the library has one in this group of screens.
sEH act: increases human soluble epoxide hydrolase activity | purified human sEH enzymatic activity, activator screen | activation, % at 2 µM | actives 0.04% (n = 91,000); in the data active means activation above about 37%
IL1B cytotox: HUVEC cytotoxicity counter-screen, IL-1B stimulated; HUVEC cell count loss, Hoechst imaging; cell count reduction, % at 2 µM; actives 0.41% (n = 94,000); AID 845;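 active means cell count reduction more than 3 SD above the screen-wide mean, cut at about 70% in these data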;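 further: normalized per plate to untreated control cells as the no-loss baseline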
sEH inh: inhibitors of human soluble epoxide hydrolase; actives 0.34% (n = 91,000); P34913; inhibition, % at 2 µM; recombinant human sEH enzymatic activity assay; in the data active means inhibition above about 80%
NFkB transloc pot: enhances IL-1B driven NFkB nuclear translocation; HUVEC IL-1B NFkB p65 nuclear translocation imaging; activation, % at 2 µM; actives 0.3% (n = 94,000); AID 819;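 active means activation above 40%, about the mean plus 3 SD, also judged a hit on visual image review; inconclusive means activation above 40% but not a hit on visual review; inactive means activation not above 40% and no visual hit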;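 further: percent activation is computed from the nuclear over cytoplasmic p65 intensity ratio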
Cav32 inh: blocks human Cav3.2 T-type calcium channel | Cav3.2-expressing cells, Fluo-4 calcium fluorescence FDSS; hits give low values | B-score at 10 µM | actives 4% (n = 100,000);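 active means single-dose well whose peak fluorescence ratio is a statistical outlier from its plate by either plate-standardised score or position-corrected B-score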
Target sequence (O95180 whole entry, looked up): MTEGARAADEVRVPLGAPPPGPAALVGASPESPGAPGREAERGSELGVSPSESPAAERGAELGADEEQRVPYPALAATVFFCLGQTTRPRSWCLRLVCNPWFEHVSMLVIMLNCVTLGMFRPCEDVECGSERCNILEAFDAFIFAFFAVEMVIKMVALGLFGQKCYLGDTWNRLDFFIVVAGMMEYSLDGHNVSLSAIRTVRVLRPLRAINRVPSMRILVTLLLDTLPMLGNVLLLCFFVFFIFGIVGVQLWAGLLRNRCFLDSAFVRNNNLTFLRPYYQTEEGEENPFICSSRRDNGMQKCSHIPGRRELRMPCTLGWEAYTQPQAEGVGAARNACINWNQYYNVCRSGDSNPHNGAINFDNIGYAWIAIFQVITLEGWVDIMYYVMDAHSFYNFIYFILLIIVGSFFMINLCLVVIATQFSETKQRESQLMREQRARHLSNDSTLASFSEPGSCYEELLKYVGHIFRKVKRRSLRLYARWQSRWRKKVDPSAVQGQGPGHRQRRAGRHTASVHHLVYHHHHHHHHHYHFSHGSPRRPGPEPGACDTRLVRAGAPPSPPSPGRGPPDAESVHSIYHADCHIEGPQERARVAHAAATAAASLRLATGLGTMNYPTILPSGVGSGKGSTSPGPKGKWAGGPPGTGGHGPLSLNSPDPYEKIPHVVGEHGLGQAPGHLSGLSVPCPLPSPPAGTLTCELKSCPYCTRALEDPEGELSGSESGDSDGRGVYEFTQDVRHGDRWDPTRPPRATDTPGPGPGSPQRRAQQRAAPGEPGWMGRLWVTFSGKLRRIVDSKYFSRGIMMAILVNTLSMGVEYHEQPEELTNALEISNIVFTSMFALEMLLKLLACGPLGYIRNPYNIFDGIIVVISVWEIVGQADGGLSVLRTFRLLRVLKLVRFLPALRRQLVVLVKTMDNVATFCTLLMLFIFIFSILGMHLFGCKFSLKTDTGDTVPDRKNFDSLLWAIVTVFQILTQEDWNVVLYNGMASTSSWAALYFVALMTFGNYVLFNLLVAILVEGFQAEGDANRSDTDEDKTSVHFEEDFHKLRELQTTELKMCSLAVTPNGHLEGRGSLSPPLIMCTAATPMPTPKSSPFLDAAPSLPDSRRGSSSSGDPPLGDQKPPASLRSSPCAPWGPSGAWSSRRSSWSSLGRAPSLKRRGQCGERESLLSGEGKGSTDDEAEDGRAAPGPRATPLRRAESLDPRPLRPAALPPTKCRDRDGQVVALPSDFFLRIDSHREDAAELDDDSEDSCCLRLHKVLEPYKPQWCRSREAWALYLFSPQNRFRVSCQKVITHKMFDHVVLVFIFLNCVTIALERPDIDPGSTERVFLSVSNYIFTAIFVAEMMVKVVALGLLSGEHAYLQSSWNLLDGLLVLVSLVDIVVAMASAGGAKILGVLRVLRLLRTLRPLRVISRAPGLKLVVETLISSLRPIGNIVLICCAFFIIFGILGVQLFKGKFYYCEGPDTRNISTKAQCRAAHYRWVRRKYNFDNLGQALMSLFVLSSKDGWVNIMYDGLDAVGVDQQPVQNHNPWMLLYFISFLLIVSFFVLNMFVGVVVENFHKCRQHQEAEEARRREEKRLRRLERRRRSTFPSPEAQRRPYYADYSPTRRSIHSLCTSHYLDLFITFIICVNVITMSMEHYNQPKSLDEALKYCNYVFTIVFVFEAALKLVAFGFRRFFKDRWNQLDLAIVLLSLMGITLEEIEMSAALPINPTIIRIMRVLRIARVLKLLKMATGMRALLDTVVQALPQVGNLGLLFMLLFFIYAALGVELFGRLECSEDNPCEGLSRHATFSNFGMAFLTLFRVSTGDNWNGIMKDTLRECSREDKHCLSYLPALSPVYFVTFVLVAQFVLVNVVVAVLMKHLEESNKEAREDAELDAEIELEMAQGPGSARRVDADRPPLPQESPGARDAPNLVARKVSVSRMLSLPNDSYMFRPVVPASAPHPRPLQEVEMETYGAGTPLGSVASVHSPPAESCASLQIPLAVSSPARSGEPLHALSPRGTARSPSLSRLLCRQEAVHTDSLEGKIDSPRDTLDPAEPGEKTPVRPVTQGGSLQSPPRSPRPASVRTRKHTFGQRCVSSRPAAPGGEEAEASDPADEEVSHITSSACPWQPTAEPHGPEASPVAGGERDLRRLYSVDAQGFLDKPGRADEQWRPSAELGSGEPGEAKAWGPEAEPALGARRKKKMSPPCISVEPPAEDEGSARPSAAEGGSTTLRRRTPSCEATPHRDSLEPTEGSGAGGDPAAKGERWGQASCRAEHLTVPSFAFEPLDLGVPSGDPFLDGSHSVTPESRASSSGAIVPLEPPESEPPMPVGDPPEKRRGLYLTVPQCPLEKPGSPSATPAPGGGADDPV
IL1B NFkB inh: blocks IL-1B driven NFkB nuclear translocation in HUVEC cells; actives 0.43% (n = 94,000); HUVEC IL-1B NFkB p65 nuclear translocation imaging; inhibition, % at 2 µM;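 active means inhibition above about 30% together with a positive call from visual inspection of the well image, limit read from the data; inconclusive means inhibition above a set limit but visual check negative; inactive means inhibition not above a set limit, visual check negative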;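 further: nuclear over cytoplasmic p65 intensity ratio measured by imaging; 0% = IL-1B stimulated DMSO wells and 100% = unstimulated DMSO wells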
* marks the source's active call; other numbers are inactive results; ? = inconclusive; nt = no result given.

SMILES	sEH act	IL1B cytotox	sEH inh	NFkB transloc pot	Cav32 inh	IL1B NFkB inh
Cc1cc2nc3c(c(=O)n2[nH]1)CCCC3	37.3*	-8.6	-34.0	8.1	-0.269	-8.1
c1ccc(-c2cn3nc(-c4ccccc4)c(-c4ccccc4)nc3n2)cc1	20.8	-94.4	-23.3	-4.0	-5.27*	4.0
COc1ccc2cc3cc(C(=O)Nc4ccccc4N4CCN(C)CC4)oc3nc2c1	12.5	-5.2	-12.9	0.0	-0.213	0.0
Cn1c(SCc2nc(-c3cccs3)no2)nnc1C1CCCCC1	-6.2	10.5	10.9	9.3	-0.335	-9.3
CCOC(=O)C1CCCN(C(=O)C2c3ccccc3Oc3ccccc32)C1 (centres undefined)	-10.7	-10.6	11.2	1.2	-5.76*	-1.2
CC1CCN(C(=O)CNC(=O)c2ccc(Cl)cc2Cl)CC1	-1.1	-5.8	2.3	-1.5	0.224	1.5
CC1CCN(C(=O)CSCC(=O)Nc2nc(-c3cccs3)cs2)CC1	nt	nt	nt	nt	-5.69*	nt
CN1C(=O)c2cccc(NCCCN3C(=O)c4ccccc4C3=O)c2C1=O	-4.9	29.8	5.6	-3.5	-1.99	3.5
CCNC1=C(Cl)C(=O)c2ccccc2C1=O	-1.4	2.3	-1.0	3.1	1.38	-3.1
Cc1ccc(CSCCNC(=O)CCSc2ccccc2)cc1	-65.2	4.2	66.2	-3.8	-1.36	3.8
O=c1c2ccc(Cl)cc2nc(-c2cccc(C(F)(F)F)c2)n1O	-0.3	-5.3	1.4	-2.7	-5.85*	2.7
Cc1ccc(CCNC(=O)CS(=O)Cc2nc(-c3cccc(C)c3)oc2C)cc1 (centres undefined)	nt	nt	nt	nt	-5.19*	nt
Cc1ccc(C2=NN3C(C(=O)c4ccccc4)Oc4ccccc4C3C2)cc1 (centres undefined)	4.6	-25.3	-7.7	14.8	-7.3*	-14.8
O=C(OCCN1CCCCC1)c1ccccc1Cl	16.6	-0.9	-18.4	-12.9	0.0409	12.9
CCC(C(=O)O/N=C(\N)c1ccc(Cl)cc1)c1ccccc1 (centres undefined)	-17.9	1.7	15.7	2.6	-5.62*	-2.6
Cc1cc(C(F)(F)F)c(C#N)c(=O)[nH]1	2.6	-3.3	-2.7	19.5	0.489	-19.5
COc1ccc(-n2c(Cc3cccn3C)nnc2SCC(=O)Nc2ccc(C)cc2C)cc1	nt	nt	nt	nt	-6.28*	nt
COc1ccc(C(=O)Nc2ccc(OCC(F)(F)C(F)F)c(C(F)(F)F)c2)cc1OC	-2.7	-3.5	5.0	8.3	0.103	-8.3
COC(=O)c1ccc(C(c2c(N)n(CC(C)C)c(=O)[nH]c2=O)N2CCN(c3ccccc3)CC2)cc1 (centres undefined)	13.1	17.1	-14.7	1.1	-5.94*	-1.1
Cc1ccc2c(c1)c(C)c(C)n2CC(O)Cn1nc(C)cc1C (centres undefined)	nt	nt	nt	nt	-2.49	nt
O=C(c1ccc(N2CCCCC2)c([N+](=O)[O-])c1)N(Cc1ccccc1)c1ccccn1	8.9	23.7	-9.3	-2.1	-4.46*	2.1
CCOc1nc(SCCOc2ccc(C)cc2)nc(N(C)C)n1	-5.5	17.7	4.6	-1.6	-6.45*	1.6
C=CCNC(=O)c1ccc2nc(-c3ccccc3)c(-c3ccccc3)nc2c1	4.0	nt	-4.0	nt	-0.926	nt
C=C(C)Cn1c(-c2ccc(OC)cc2)nc2ccccc21	5.0	22.8	-5.3	-2.6	-5.01*	2.6
N#Cc1c(C(F)(F)F)cc(-c2ccc(Cl)cc2)[nH]c1=O	nt	nt	nt	nt	-8.68*	nt
SMILES	sEH act	IL1B cytotox	sEH inh	NFkB transloc pot	Cav32 inh	IL1B NFkB inh
O=C(CCNS(=O)(=O)c1cccc2nsnc12)NCCc1ccccc1	nt	nt	nt	nt	-1.16	nt
C=CCOCCN1C(=O)C2C(c3ccccc3)C=CC(c3ccccc3)C2C1=O (centres undefined)	-3.3	-12.9	4.6	-5.7	-3.28*	5.7
O=C(NCc1ccc(C(F)(F)F)cc1)C12CN(Cc3ccccc3)CC1C(c1cccc([N+](=O)[O-])c1)=NO2 (centres undefined)	-1.5	8.5	-0.6	7.7	-3.16*	-7.7
O=C(Nc1ccc(Cn2cccn2)cc1)c1ccc(COc2ccc(Br)cc2)cc1	13.2	-0.6	-14.2	11.9	-0.464	-11.9
Cc1ccc(S(=O)(=O)NCCc2ccncc2)cc1	-5.8	-126.7	6.4	7.6	-0.0354	-7.6
COc1ccccc1-c1cc(C(=O)N/N=C/c2cccs2)c2ccccc2n1	-10.9	21.0	12.2	3.1	nt	-3.1
CCN1c2cccc3cccc(c23)S1(=O)=O	6.7	nt	-9.8	nt	nt	nt
CCOC(=O)C1CCCN(C(=O)CC(c2ccccc2)c2ccccc2)C1 (centres undefined)	12.8	3.1	-9.7	-12.8	-2.51	12.9
CCCCn1c(=O)n(CC(=O)Nc2c(CC)cccc2CC)c(=O)c2c1nc(CO)n2CCC	11.6	-1.3	-11.1	38.7	-0.202	-38.7
Cc1ccc(C(=O)N/N=C/c2cc(C)n(-c3ccc(Br)cc3)c2C)cc1[N+](=O)[O-]	6.0	-21.8	-5.2	-1.0	0.0321	1.0
CCCOc1ccc(C2C(=O)N(C3CCCCC3)CC(=O)N2CCC)cc1OC (centres undefined)	-14.0	-8.1	12.5	4.9	-0.0392	-4.9
CCc1nc(N2CCN(C(=O)c3ccccc3)CC2)c(C#N)c2c1COC(C)(C)C2	nt	-17.9	nt	?	-0.947	-41.0
O=C(NCc1ccc2c(c1)OCO2)c1ccc(CN2CCc3ccccc3C2)cc1	-37.3	1.8	35.5	6.0	-5.27*	-6.0
O=[N+]([O-])c1ccc(C2CCCC/C2=N/OCc2ccccc2F)c([N+](=O)[O-])c1 (centres undefined)	3.4	1.9	-4.6	-1.7	-6.46*	1.7
Cn1c(N2CCN(c3ccccn3)CC2)nc2c1c(=O)n(Cc1ccc(Cl)cc1)c(=O)n2C	nt	nt	nt	nt	-3.3*	nt
N=C1C(c2nc(-c3ccc(F)cc3)cs2)=C(O)CN1Cc1ccc(Cl)cc1	3.6	-4.7	-2.1	21.3	-0.0841	-21.3
CC(=O)OC1COC(OC2C(O)C(C)OC(OC3C(OC4CCC5(C)C(CCC6(C)C5CC=C5C7CC(C)(C)CCC7(C(=O)O)CCC56C)C4(C)CO)OCC(O)C3O)C2O)C(O)C1OC(C)=O (centres undefined)	nt	nt	nt	nt	-4.99*	nt
CCOC(=O)c1c(NS(=O)(=O)c2ccc(Br)cc2)sc2c1CCC2	-1.4	30.6	6.4	-17.0	-8.48*	17.0
CC(C)(C)C(=O)Nc1ccc(C(=O)OC2CCCCC2)cc1	-3.4	27.0	1.1	-10.4	-1.86	10.4
CC(/C=C/c1ccccc1)=N/NC(=O)CNC(=O)c1ccc2c(c1)OCO2	-3.0	-41.8	5.0	4.3	nt	-4.3
COc1ccc(N2CCN(S(=O)(=O)c3ccc(C(=O)NCc4ccco4)cc3)CC2)cc1	-1.1	-31.6	6.1	-5.5	-3.86*	5.5
COc1ccc(CC(=O)N2CCN(c3ccccn3)CC2)cc1OC	-5.5	-4.0	5.8	-3.7	1.64	3.7
CCN1CCN(C(c2ccccc2OC)c2nnnn2C2CCCCC2)CC1 (centres undefined)	8.4	18.2	-6.6	-0.3	0.708	0.3
Cc1ccccc1CSCCNC(=O)CCSc1ccccc1	-81.0	2.0	80.9*	7.2	-6.07*	-7.2
